# Assay results reported in PubChem BioAssay (Tox21).
# Values joined by “and” are separate entries in the source; they are usually repeats but may differ in a detail not shown here. Identical values can stand only once. Inconclusive results are not listed. Where a call stands in place of a potency, no number is given. The source holds several records for some structures; these can differ, active in one and inactive in another. Active and inactive are the calls of the source. Unless noted, the call rests on the fitted dose curve; in most records, active means well fitted curve in the direction sought with a large enough effect in the repeat runs; inconclusive means weak or mixed curves; inactive means no such curve, though single readings can be large; an effect the other way counts as inactive or inconclusive.
# Assays:
# [1] = qHTS assay to identify small molecule antagonists of the estrogen related receptor (ERR) signaling pathway from Tox21 library - cell viability counter screen (AID 1224834); further: nearly all actives have a fitted effect of over 30% in size
# How it was run: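 After 17.5 h of compound exposure at 37 C, ERR cells are incubated with CellTiter-Fluor for 30 min and fluorescence intensity serves as the viability measure.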
# [2] = qHTS assay to identify small molecule agonists of the constitutive androstane receptor (CAR) signaling pathway - cell viability counter screen (AID 1224836); further: nearly all actives have a fitted effect of over 45% in size
# How it was run: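 Counter screen multiplexed with the CAR reporter readout: HepG2 cells co-transfected with hCAR and the CYP2B6-2.2kb construct receive a 15-concentration compound series and 0.75 uM PK11195 (final), then CellTiter-Fluor fluorescence is read after 23 h.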
# [3] = qHTS assay to identify small molecule antagonists of the constitutive androstane receptor (CAR) signaling pathway - cell viability counter screen (AID 1224837); further: nearly all actives have a fitted effect of over 45% in size
# How it was run: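 Counter screen run in HepG2-CYP2B6-hCAR cells: 4 hr settle, compound titration (15 concentrations) with 50 nM CITCO, 23 hr at 37 C/5% CO2, CellTiter-Fluor fluorescence.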
# [4] = biological target: Nuclear receptor subfamily 1 group I member 3 (Homo sapiens) (UniProt Q14994); assay: qHTS assay to identify small molecule antagonists of the constitutive androstane receptor (CAR) signaling pathway (AID 1224838);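 further: HepG2 cells stably expressing hCAR with CYP2B6 luciferase reporter stimulated by CITCO; nearly all actives have a fitted effect of over 40% in size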
# How it was run: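 Cell line: HepG2 double-stable for hCAR and CYP2B6-2.2kb reporter. Agonist: CITCO, 50 nM final. Compounds: 15 concentrations, 24 h, 37 C. Detection: ONE-Glo luminescence.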
# [5] = biological target: Nuclear receptor subfamily 1 group I member 3 (Homo sapiens) (UniProt Q14994); assay: qHTS assay to identify small molecule agonists of the constitutive androstane receptor (CAR) signaling pathway (AID 1224839); further: nearly all actives have a fitted effect of over 15% in size; further: potency means the concentration at half of the fitted maximal effect
# How it was run: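 A 15-concentration quantitative screen uses HepG2 cells co-transfected stably with human CAR and CYP2B6-2.2kb reporter. Treatment lasts 24 h with 0.75 uM PK11195 final present; ONE-Glo luminescence is the signal.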
# [6] = qHTS assay to identify small molecule antagonists of the estrogen related receptor signaling pathway with the pleiotropic PPARgamma coactivator (PGC) from Tox21 10K library - cell viability counter screen (AID 1224840; active means well fitted cell-killing curve with a large enough effect in the repeat runs, not every such curve was filed as active; further: nearly all actives have a fitted effect of over 40% in size)
# How it was run: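 Following seeding of 2,000 PGC/ERR cells/well and 6 hours' incubation, test compounds were delivered in DMSO. The plates then sat 17.5 hours at 37 C before a fluorogenic live-cell protease reagent (CellTiter-Fluor) was read after 30 min.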
# [7] = biological target: Thyrotropin receptor (Homo sapiens) (UniProt P16473); assay: qHTS assay to identify small molecule agonists of the thyroid stimulating hormone receptor (TSHR) signaling pathway (AID 1224843; calls by dose curve; further: nearly all actives have a fitted effect of over 45% in size)
# How it was run: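 Screening of the Tox21 10K collection used HEK293 cells engineered with TSHR at 800 cells per well. After a 30-min room-temperature compound exposure, HTRF cAMP reagents were added and fluorescence recorded 1 h later.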
# [8] = qHTS assay to identify small molecule agonists of the hypoxia (HIF-1) signaling pathway - cell viability counter screen (AID 1224844; calls by dose curve; further: nearly all actives have a fitted effect of over 50% in size)
# How it was run: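 Cells (HRE-bla ME-180, 2,000 per well) sat 5 hrs at 37C, got compound for 17 hrs, were read for CCF4-AM FRET, and were finally lysed with CellTiter-Glo for a 30 min room-temperature luminescence read.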
# [9] = qHTS assay to identify small molecule agonists of H2AX (AID 1224845; active means well fitted activation curve with a large enough effect in the signal ratio in the repeat runs, not every such curve was filed as active; the % refers to the signal ratio)
# How it was run: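 Phospho-H2AX Ser139 measured by HTRF (ex 320 nm; em 665 and 620 nm) after 24 hr antibody incubation. Compounds, 15 concentrations, 0.76% DMSO, were applied to CHO-K1 cells for 3hr at 37C before lysis.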
# [10] = qHTS assay to identify small molecule agonists of the hypoxia (HIF-1) signaling pathway (AID 1224846; active means well fitted activation curve with a large enough effect in the signal ratio in the repeat runs, not every such curve was filed as active; the % refers to the signal ratio)
# How it was run: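 A low-serum medium (0.5% dialyzed FBS) holding 2,000 HRE-bla ME-180 cells per well is preincubated for 5 hrs, dosed with compounds by pintool, and kept a further 17 hrs at 37C, 5% CO2 before CCF4-AM FRET detection of beta-lactamase.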
# [11] = qHTS assay to identify small molecule agonists of H2AX - cell viability counter screen (AID 1224847; calls by dose curve; further: nearly all actives have a fitted effect of over 30% in size; further: potency means the concentration at half of the fitted maximal effect)
# How it was run: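 We seed wild-type CHO-K1 cells overnight, treat them for 3 hr at 37C with compounds in 15-concentration series, and quantify remaining viability by CellTiter-Glo luminescence.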
# [12] = qHTS RealTime-Glo MT Cell Viability Assay in HepG2 cells - 24 hour (AID 1224867); further: nearly all actives have a fitted effect of over 50% in size
# How it was run: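 Luminescence read-out: viable HepG2 cells reduce a prosubstrate to a NanoLuc substrate, giving a signal proportional to live cell number. Reads taken at 0, 8, 16, 24, 32 and 40 h of compound exposure at 37 C.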
# [13] = qHTS RealTime-Glo MT Cell Viability Assay in HEK293 cells - 32 hour (AID 1224868); further: top concentration of the series differs between compounds; nearly all actives have a fitted effect of over 50% in size
# How it was run: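 Nonlytic real-time viability readout: viable cells convert prosubstrate to NanoLuc substrate, giving luminescence proportional to live cell number. HEK293, 600 cells/well, compound added after 5 h, continuous culture at 37 C.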
# [14] = biological target: Luciferin 4-monooxygenase (Photinus pyralis) (UniProt P08659); assay: qHTS assay to identify small molecule inhibitors of firefly luciferase (AID 1224835); further: nearly all actives have a fitted effect of over 25% in size; further: potency means the concentration at half of the fitted maximal effect
# How it was run: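 Inhibition of purified Photinus luciferase is measured by luminescence. Substrate levels (D-luciferin, ATP) sit at their KM values. Each compound is tested in a concentration series.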
# [15] = qHTS assay to identify small molecule antagonists of the estrogen related receptor signaling pathway with the pleiotropic PPARgamma coactivator (PGC) from Tox21 10K library (AID 1224841; call rule not given here; further: actives are mostly falling curves and most rising ones were filed inactive; nearly all actives have a fitted effect of over 50% in size; further: potency means the concentration at half of the fitted maximal effect)
# How it was run: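 qHTS antagonist format: PGC/ERR cells, 2k/well, compound in DMSO by pin transfer after 6 h attachment, 18 h treatment at 37 C, One-Glo luminescence read at 30 min.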
# [16] = qHTS assay to identify small molecule agonists of the estrogen related receptor signaling pathway with the pleiotropic PPARgamma coactivator (PGC) from Tox21 10K library (AID 1224842); further: nearly all actives have a fitted effect of over 15% in size
# How it was run: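 Luminescence from One-Glo (30 min, room temperature) measured after PGC/ERR cells had 18 h at 37 C with pinned compound (23 nL in DMSO). Cells had been seeded at 2,000 per well and pre-incubated 6 h.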
# [17] = qHTS assay to identify small molecule antagonists of the estrogen related receptor (ERR) signaling pathway from Tox21 library (AID 1224848); further: nearly all actives have a fitted effect of over 50% in size
# How it was run: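 Antagonist-mode screen of the Tox21 10K library in an NTP-provided ERR reporter cell line; 18 h compound exposure at 37 C, luminescence measured with ONE-Glo.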
# [18] = qHTS assay to identify small molecule agonists of the estrogen related receptor (ERR) signaling pathway from Tox21 library (AID 1224849; calls by dose curve; further: nearly all actives have a fitted effect of over 15% in size); conditions: ERR reporter cell line, ONE-Glo luciferase, 18 h
# How it was run: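 Screening used an NTP-provided ERR luciferase cell line. Compounds in DMSO were added 6 h after seeding and left 18 h at 37 C before a 30 min ONE-Glo step and luminescence reading.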
# [19] = A CellTox Green Cytotoxicity Assay to monitor cytotoxicity in HEK293 cells - 0 hour (AID 1224869); further: nearly all actives have a fitted effect of over 50% in size
# How it was run: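 Fluorescence intensity, read at 0, 8, 16, 24, 32 and 40 h of compound treatment, reflected dye binding to DNA of dead HEK293 cells; compounds (23 nL, DMSO) were added 5 h after plating cells with reagent.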
# Chain of Nuclear receptor subfamily 1 group I member 3 (Homo sapiens) (Q14994 whole entry, looked up): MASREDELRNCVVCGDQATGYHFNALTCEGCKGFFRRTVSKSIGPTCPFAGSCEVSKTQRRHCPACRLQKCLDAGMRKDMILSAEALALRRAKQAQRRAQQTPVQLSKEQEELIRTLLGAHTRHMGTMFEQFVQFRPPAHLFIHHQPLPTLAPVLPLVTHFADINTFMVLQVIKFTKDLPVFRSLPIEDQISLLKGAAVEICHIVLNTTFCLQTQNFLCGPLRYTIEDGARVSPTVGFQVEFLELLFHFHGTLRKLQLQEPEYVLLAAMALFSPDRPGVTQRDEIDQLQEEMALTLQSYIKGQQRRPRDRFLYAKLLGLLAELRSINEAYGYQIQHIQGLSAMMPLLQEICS
# Chain of Luciferin 4-monooxygenase (Photinus pyralis) (P08659 whole entry, looked up): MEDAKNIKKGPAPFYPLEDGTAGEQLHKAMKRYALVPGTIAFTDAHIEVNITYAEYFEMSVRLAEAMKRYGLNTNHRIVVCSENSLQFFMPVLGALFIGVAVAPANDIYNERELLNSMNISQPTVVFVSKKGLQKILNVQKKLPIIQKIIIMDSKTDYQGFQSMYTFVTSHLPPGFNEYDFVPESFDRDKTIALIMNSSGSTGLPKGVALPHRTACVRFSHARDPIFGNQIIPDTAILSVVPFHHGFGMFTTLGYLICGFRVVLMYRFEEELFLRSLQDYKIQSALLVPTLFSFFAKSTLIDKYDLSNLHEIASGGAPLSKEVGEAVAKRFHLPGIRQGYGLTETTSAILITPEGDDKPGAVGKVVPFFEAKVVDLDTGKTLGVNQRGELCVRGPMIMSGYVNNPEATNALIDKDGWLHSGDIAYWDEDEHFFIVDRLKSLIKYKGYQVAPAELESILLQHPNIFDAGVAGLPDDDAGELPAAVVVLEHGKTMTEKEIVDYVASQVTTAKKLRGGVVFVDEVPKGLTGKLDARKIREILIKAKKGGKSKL
# Chain of Thyrotropin receptor (Homo sapiens) (P16473 whole entry, looked up): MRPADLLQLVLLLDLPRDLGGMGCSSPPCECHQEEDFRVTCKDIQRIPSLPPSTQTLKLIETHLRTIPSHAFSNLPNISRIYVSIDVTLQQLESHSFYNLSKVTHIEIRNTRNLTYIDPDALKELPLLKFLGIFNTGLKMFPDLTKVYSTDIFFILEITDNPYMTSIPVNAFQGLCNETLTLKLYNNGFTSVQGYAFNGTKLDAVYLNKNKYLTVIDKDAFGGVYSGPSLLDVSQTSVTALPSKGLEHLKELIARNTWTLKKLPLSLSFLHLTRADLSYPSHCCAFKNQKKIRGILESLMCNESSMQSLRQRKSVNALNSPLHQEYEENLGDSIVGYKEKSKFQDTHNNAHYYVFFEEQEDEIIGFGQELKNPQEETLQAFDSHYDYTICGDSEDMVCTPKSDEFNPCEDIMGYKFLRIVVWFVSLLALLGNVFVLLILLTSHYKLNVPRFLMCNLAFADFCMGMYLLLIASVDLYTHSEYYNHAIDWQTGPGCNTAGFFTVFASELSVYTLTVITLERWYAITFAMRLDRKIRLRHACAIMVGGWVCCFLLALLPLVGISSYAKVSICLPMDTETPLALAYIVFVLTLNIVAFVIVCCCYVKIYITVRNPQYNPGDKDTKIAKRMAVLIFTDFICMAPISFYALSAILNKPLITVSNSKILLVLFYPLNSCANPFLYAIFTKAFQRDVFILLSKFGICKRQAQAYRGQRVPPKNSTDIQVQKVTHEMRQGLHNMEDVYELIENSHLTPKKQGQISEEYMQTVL
Compound,Potency [1],Potency [2],Potency [3],Potency [4],Potency [5],Potency [6],Potency [7],Potency [8],Potency [9],outcome [10],Potency [11],outcome [12],Potency [13],Potency [14],Potency [15],Potency [16],Potency [17],"activity change, positive = activation ([18]; at 92.4 µM (top of the series))",Potency [19],"activity change, positive = activation ([18]; at 42.5 µM (top of the series))"
Oc1ccc(Cl)cc1,inactive,inactive,inactive,inactive,inactive,inactive,inactive,inactive,inactive,inactive,inactive,inactive,inactive,–,–,–,–,–,–,–
ClC(Cl)c1ccccc1,inactive,inactive,–,inactive,inactive,inactive,–,–,inactive,inactive,inactive,inactive,inactive,inactive,inactive,inactive,inactive,8.64% (inactive) and 1.48% (inactive),inactive,–
O=S(=O)(O)OOS(=O)(=O)O,–,inactive,–,–,–,inactive,–,inactive,inactive,inactive,inactive,inactive,inactive,inactive,–,–,–,–,–,–
O=C(O)COc1ccccc1,–,inactive,–,inactive,inactive,inactive,inactive,–,inactive,inactive,inactive,inactive,inactive,inactive,–,–,–,–,–,–
CNC(=O)O/N=C/C(C)(C)S(C)(=O)=O,–,inactive,–,inactive,inactive,inactive,–,–,inactive,inactive,inactive,inactive,inactive,inactive,–,–,–,–,inactive,–
C[C@]12CC[C@H](O)CC1=CC[C@@H]1[C@@H]2CC[C@]2(C)C(=O)CC[C@@H]12,–,inactive,–,inactive,inactive,inactive,inactive,–,inactive,–,89.8 µM (active) and inactive,inactive,inactive,inactive,–,–,–,–,inactive,–
O=C(O)c1cc(Oc2ccc(C(F)(F)F)cc2Cl)ccc1[N+](=O)[O-],–,inactive,inactive,–,–,inactive,inactive,inactive,inactive,inactive,inactive,inactive,inactive,inactive,inactive and 68.9 µM (active),inactive,inactive,-1% (inactive) and -14.6% (inactive) and -4.43% (inactive),–,9.01% (inactive)
Cc1cccc(C)c1N,–,inactive,inactive,–,–,inactive,inactive,–,inactive,inactive,inactive,inactive,inactive,inactive,–,–,–,–,inactive,–
CCOP(=S)(OCC)Oc1cc(C)nc(C(C)C)n1,–,inactive,–,inactive,inactive,inactive,inactive,inactive,inactive,inactive,inactive,inactive,inactive,inactive,–,–,–,–,inactive,–
COP(=S)(OC)Oc1ccc(SC)c(C)c1,–,inactive,inactive,inactive,60.4 µM (active) and 54.5 µM (active) and 23.7 µM (active),inactive,–,inactive,inactive,inactive,inactive,inactive,inactive,–,–,–,–,–,–,–
CCCCC(CC)C(=O)Cl (stereo not given),–,inactive,–,inactive,inactive,inactive,inactive,inactive,inactive,inactive,inactive,inactive,inactive,inactive,–,–,–,–,–,–
Nc1ccc(N)cc1,–,–,–,inactive,21.8 µM (active) and 21.7 µM (active) and inactive,inactive,inactive,inactive,inactive,inactive,inactive,inactive,inactive,40.1 µM (active) and 35.6 µM (active),–,–,–,–,inactive,–
CC(C)(C)C(=O)CCl,–,inactive,–,–,–,inactive,inactive,–,inactive,inactive,inactive,inactive,inactive,inactive,inactive,inactive,inactive,2.78% (inactive) and 6.55% (inactive),–,–
[N-]=[N+]=CC(=O)OC[C@H](N)C(=O)O,–,inactive,–,–,–,inactive,inactive,–,inactive,–,inactive,inactive,inactive,inactive,inactive,inactive,inactive,5.95% (inactive),–,3.09% (inactive)
CC12CC1(C)C(=O)N(c1cc(Cl)cc(Cl)c1)C2=O (stereo not given),–,inactive,inactive,inactive,inactive,inactive,–,–,inactive,inactive,inactive,inactive,inactive,inactive,–,–,–,–,inactive,–
OCc1ccco1,–,inactive,–,inactive,inactive,inactive,inactive,inactive,inactive,inactive,inactive,inactive,inactive,inactive,inactive,inactive,inactive,4.84% (inactive),–,–
